Over roughly 35,000 sequences, “fluorescence intensity (a.u.)” has its median near 10,000; the highest 2% begin near 52,000. The list comes from a sample in which the highest values are over-represented; it also holds similar and randomly drawn sequences.

This assay deals with T1, OsWOX13 (Oryza sativa, UniProt Q5QMM3 1-267).
T1 sequence: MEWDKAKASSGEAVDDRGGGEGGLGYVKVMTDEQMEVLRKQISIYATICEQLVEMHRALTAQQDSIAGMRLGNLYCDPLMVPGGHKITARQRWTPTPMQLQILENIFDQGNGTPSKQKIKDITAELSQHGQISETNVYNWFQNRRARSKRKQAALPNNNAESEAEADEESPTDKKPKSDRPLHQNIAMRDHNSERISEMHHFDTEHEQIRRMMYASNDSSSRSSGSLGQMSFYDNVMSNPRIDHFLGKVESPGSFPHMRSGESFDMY
Put plainly: protein-binding microarray (RPBM); PBS, 2% BSA, 51.3 ng/ul salmon testes DNA, 50 uM zinc acetate, 200 nM TF, 25 C, 1 h; high values mean tight binding. As to conditions: protein: recombinant; tags: N-terminal polyhistidine and DsRed monomer fusion (pET32a); label: CyDye5-dUTP incorporated in the synthesized complementary strand; 3' TTTTT single-stranded linker to array surface; dsDNA, one strand shown. An outline of the steps: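 A custom Agilent array was converted to double-stranded form by primer extension with Cy5-dUTP and blocked with 2% BSA. Protein at 200 nM in PBS with 2% BSA, salmon testes DNA and 50 µM zinc acetate was applied for 1 h at 25 °C, followed by washing. The proteins were polyhistidine–DsRed N-terminal fusions of transcription factors, expressed in E. coli BL21-CodonPlus and Ni–NTA-purified. The binding signal is per-feature fluorescence intensity (arbitrary units) from an Axon 4000B scanner.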
Consider “ACCAGGAAGTCATAAATTAATGGATCGAATATGACCTGCTCGGAGTCACCTAGTGCAG”, for which the binding signal was 3160 fluorescence intensity (a.u.).
The same measure for “TTTGTTAAATTTCTCAATTGATTCATAATTCTTTATTAGCCGGAGTCACCTAGTGCAG”: 10300 fluorescence intensity (a.u.); for “AATTATTTAAATCAATGTAACTCAAAAGTTAATAAACGTGCGGAGTCACCTAGTGCAG”: 13100 fluorescence intensity (a.u.); for “GATGAAACATTTGACATGAACTAAATTTTGTTCGGCAGTTCGGAGTCACCTAGTGCAG”: 5180 fluorescence intensity (a.u.).
The value for “AATTTGATTGATTTTACTCTCGAGCCAATTGAGATGTCTGCGGAGTCACCTAGTGCAG” was 64800 fluorescence intensity (a.u.).
In the case of “AATGTGTTAACTAATCAACTCGTCTCCCATCTCCTGCAAGCGGAGTCACCTAGTGCAG”, the binding signal is 5480 fluorescence intensity (a.u.).
The same measure for “CTATACAACAAATCATTAATTAGGCTCAAAAGAAAGAAAGCGGAGTCACCTAGTGCAG”: 11100 fluorescence intensity (a.u.); for “AAGATTGGGCTGTTCATTAATCAAATTATTCTATGTGTCTCGGAGTCACCTAGTGCAG”: 11900 fluorescence intensity (a.u.).
Regarding “ATAAAATTTTAAAATTTAAATTGTAGCCACAACTGATAAGCGGAGTCACCTAGTGCAG”, the binding signal is 15500 fluorescence intensity (a.u.).
The value for “AGCCACGCAATCAATTAAATAATTAAGATAGGTACACGTGCGGAGTCACCTAGTGCAG” was 26400 fluorescence intensity (a.u.); that for “ATTTGATTGAATGTAGAGATTCTTGTAATAGGATTCTTTGCGGAGTCACCTAGTGCAG” was 64700 fluorescence intensity (a.u.).
Regarding “CTTGATTTATTGATTGATTAATAAAACATTTTATTTCCAACGGAGTCACCTAGTGCAG”, the binding signal is 56900 fluorescence intensity (a.u.).
Regarding “GCAAATTAATTAACTAATTAATTAAACACCCAACTAATCTCGGAGTCACCTAGTGCAG”, the binding signal is 63700 fluorescence intensity (a.u.).
Consider “GTAATTAATTAACATTGCAATTAAGCACATAAGTTAATCACGGAGTCACCTAGTGCAG”, for which the binding signal was 27000 fluorescence intensity (a.u.).
Take “GGCAAATTGTCAAGGTTAACCGTAAATCTACAGTGCCAATCGGAGTCACCTAGTGCAG”: the binding signal was 15500 fluorescence intensity (a.u.).
The same measure for “TACACCTTTGACAGACAACAAAGCATTGAATCTTCTATGCCGGAGTCACCTAGTGCAG”: 5260 fluorescence intensity (a.u.).
Consider “GAGATAAATGATCAACTAGTCCGTGAATTTGACACCGATGCGGAGTCACCTAGTGCAG”, for which the binding signal was 7110 fluorescence intensity (a.u.).
The same measure for “CAATACATAACAGACAAATTATCAAAATAGATTAAAGTTTCGGAGTCACCTAGTGCAG”: 4710 fluorescence intensity (a.u.); for “TCCGATTAATGTGGAAATTTCTAGCCTCCACAGCGAACGTCGGAGTCACCTAGTGCAG”: 8650 fluorescence intensity (a.u.); for “CAGTTTTGGTTAATTAAGTAAATAATTGTCCTCAGAAAGTCGGAGTCACCTAGTGCAG”: 15100 fluorescence intensity (a.u.).
The value for “TGAGCTGATTGATCGTCTGAAGGGTGTCTGATTGTCAAGTCGGAGTCACCTAGTGCAG” was 52800 fluorescence intensity (a.u.).
The same measure for “TAAATTGACAAATTCAACCTAGGCCTGGACTTATTTGGCGCGGAGTCACCTAGTGCAG”: 57500 fluorescence intensity (a.u.); for “TCTGATTGATGATGACGATGATGGCGGCTGTGCAGCTGAACGGAGTCACCTAGTGCAG”: 47600 fluorescence intensity (a.u.).
With “TTGACTTAAATTATAATTTTAAACCATATATTATAATTGGCGGAGTCACCTAGTGCAG”, the binding signal was 31400 fluorescence intensity (a.u.).
The same measure for “AGAAATTGTGTGATTTATTGTAGTGTGTAGAAATTTATAGCGGAGTCACCTAGTGCAG”: 11700 fluorescence intensity (a.u.).
The value for “TTTTGATGAAATAAACTATGAAAATCCTGTGAAATTCATGCGGAGTCACCTAGTGCAG” was 7340 fluorescence intensity (a.u.); that for “TGTTGCTGTTGATTAGCTCTCACCTAATTTGTTGTGTATGCGGAGTCACCTAGTGCAG” was 18100 fluorescence intensity (a.u.); that for “TTAATTAATTGATCACTTCCAAATCATGTAGCAGTACTGTCGGAGTCACCTAGTGCAG” was 65400 fluorescence intensity (a.u.).
The same measure for “TTAAATTGTTAATACCTCTGTATATCATCCGATCTACGTACGGAGTCACCTAGTGCAG”: 19600 fluorescence intensity (a.u.).
Turning to “CCGACGGCTCAGATTGACTGCAGTAGTGGGTATCTCTTCTCGGAGTCACCTAGTGCAG”, the binding signal is 13700 fluorescence intensity (a.u.).
The same measure for “GGAGATTGACACGTTGGTCTACGTGCCTATGCGTGTGTTCCGGAGTCACCTAGTGCAG”: 55600 fluorescence intensity (a.u.); for “TTCATTAATCTCCCGGTGATGGATGAACGGGGAAAAGGGCCGGAGTCACCTAGTGCAG”: 4280 fluorescence intensity (a.u.); for “GATGTTAAGTTTTGGGCATATGATTGAATTGTCTTATATACGGAGTCACCTAGTGCAG”: 4180 fluorescence intensity (a.u.).
The value for “CTGTTTGATTTAGCTTAGGATTATTAGGTGTAAGCTGAAACGGAGTCACCTAGTGCAG” was 3910 fluorescence intensity (a.u.); that for “AACCAATCACGTCGCAGATAAGGCCTGACAGGTGTGCCCCCGGAGTCACCTAGTGCAG” was 32700 fluorescence intensity (a.u.).
The same measure for “CGCGTGTGGTGATTGGCTGGCTCTTTGCCTCATCATGGGCCGGAGTCACCTAGTGCAG”: 34100 fluorescence intensity (a.u.).
On to “ATAGATTGATTTGATAATTTCCTTGAGAGTAACACATGGGCGGAGTCACCTAGTGCAG”, for which the binding signal was 65500 fluorescence intensity (a.u.).
The same measure for “TTAATTGATCACATATTAATGGGCAACGCTGTTTTCCATGCGGAGTCACCTAGTGCAG”: 63600 fluorescence intensity (a.u.); for “CTCCTTACAAATTTTGAAGATAATTTCGTAACACTTGGGGCGGAGTCACCTAGTGCAG”: 7610 fluorescence intensity (a.u.); for “TCCAAAATCAATCAATTAAAACCCATAGTTATTGTTGACTCGGAGTCACCTAGTGCAG”: 53500 fluorescence intensity (a.u.).
The value for “TGGATGATTGGTGAGATAGGTGTTCCTTATAATTATAGGGCGGAGTCACCTAGTGCAG” was 54800 fluorescence intensity (a.u.).
The value for “CATATTAATTGTTAAAGTTGTCATCATCCAAATTGTTATACGGAGTCACCTAGTGCAG” was 11100 fluorescence intensity (a.u.); that for “GATATAATTGGTATTATTACTAGGTTGGTGTGATATCCTACGGAGTCACCTAGTGCAG” was 27400 fluorescence intensity (a.u.).

(Values after publication PMC7819943, “Rice protein-binding microarrays: a tool to detect cis-acting elements near promoter regions in rice”.)
